# Experimental data: the supplement of paper PMC12494721
# Where a name gives a salt, the structure may show the parent alone.
# Legend:
# Settings in all cases: incubation time: 27 h, anaerobic, 37 °C;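 for the amine columns active = adjusted P below 0.05 in both replicates with a change the same way and a mean fold change under 0.8 or over 1.25; inactive = the rest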
# [1] = tested on: Clostridium sporogenes DSM 1664; test: growth (OD595) fold change vs plate DMSO controls (fold change (ratio)); higher = more growth
# Method in brief: (§1)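 Each value is the mean of 2 biological replicates, and fold changes above 1.5 were set to NA. The underlying readings were taken at 595 nm from shaken anaerobic mGAM cultures in 96-well plates after 27 h at 37 °C. They were blank-subtracted, corrected for compound background using 20 µM compound solutions in water, and converted to OD with a calibration factor of 5. Growth is the fold change relative to the median of the plate DMSO controls.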
# Escherichia coli IAI1 [2] = test: as above
# Method in brief: as §1
# [3] = tested on: Klebsiella aerogenes DSM 30053; test: as above
# Method in brief: as §1
# [4] = tested on: Ruminococcus gnavus DSM 108212; test: as above
# Method in brief: as §1
# [5] = tested on: Klebsiella aerogenes DSM 30053; test: fold change of Histamine concentration vs plate DMSO controls (fold change (ratio)); higher = more amine produced, active = hit call of the paper (significant change in both replicates, either direction)
# Method in brief: (§2)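 Extracts of whole anaerobic mGAM cultures were analysed for amines by LC–triple-quadrupole MS with dynamic MRM and external calibration curves, with drift corrected within batch. Four gut strains were grown at 37 °C for 27 h in 80 µL wells with compounds at 20 µM final, sweeteners at 50 µM final. Each value expresses fold change over plate DMSO controls. The average of 2 biological replicates is shown.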
# [6] = tested on: Clostridium sporogenes DSM 1664; test: fold change of Tryptamine concentration vs plate DMSO controls (fold change (ratio)); higher = more amine produced, active = hit call of the paper (significant change in both replicates, either direction)
# Method in brief: as §2
# [7] = tested on: Ruminococcus gnavus DSM 108212; test: as above
# Method in brief: as §2
# Escherichia coli IAI1 [8] = test: fold change of Putrescine concentration vs plate DMSO controls (fold change (ratio)); higher = more amine produced, active = hit call of the paper (significant change in both replicates, either direction)
# Method in brief: as §2
# [9] = tested on: Klebsiella aerogenes DSM 30053; test: as above
# Method in brief: as §2
# Escherichia coli IAI1 [10] = test: fold change of Cadaverine concentration vs plate DMSO controls (fold change (ratio)); higher = more amine produced, active = hit call of the paper (significant change in both replicates, either direction)
# Method in brief: as §2
# [11] = tested on: Klebsiella aerogenes DSM 30053; test: as above
# Method in brief: as §2
# [12] = tested on: Ruminococcus gnavus DSM 108212; test: fold change of 2-Phenylethylamine concentration vs plate DMSO controls (fold change (ratio)); higher = more amine produced, active = hit call of the paper (significant change in both replicates, either direction)
# Method in brief: as §2
Structure (SMILES),growth [1],growth (Escherichia coli IAI1 [2]),growth [3],growth [4],fold change of Histamine concentration [5],fold change of Tryptamine concentration [6],fold change of Tryptamine concentration [7],fold change of Putrescine concentration (Escherichia coli IAI1 [8]),fold change of Putrescine concentration [9],fold change of Cadaverine concentration (Escherichia coli IAI1 [10]),fold change of Cadaverine concentration [11],fold change of 2-Phenylethylamine concentration [12]
CC(=O)OCC(=O)NCCCOc1cccc(CN2CCCCC2)c1 [Roxatidine acetate hydrochloride] (20 µM),1.02,1.06,1.01,0.677,0.958 (inactive),0.989 (inactive),0.972 (inactive),1.27 (inactive),1.01 (inactive),1.18 (inactive),1.01 (inactive),0.905 (inactive)
CC(=O)OCC1=C(C(=O)O)N2C(=O)[C@@H](NC(=O)Cc3cccs3)[C@H]2SC1 [Cephalothin sodium salt] (20 µM),0,1.29,1.11,0.125,1.1 (inactive),0.0346 (active),0.0635 (active),1.17 (inactive),1.02 (inactive),1.62 (inactive),1.01 (inactive),0.0703 (active)
OCCN1CCN(CCCN2c3ccccc3C=Cc3ccccc32)CC1 [Opipramol dihydrochloride] (20 µM),1.12,0.948,0.983,0.902,1.03 (inactive),1.07 (inactive),1.02 (inactive),0.888 (inactive),0.994 (inactive),1.04 (inactive),0.98 (inactive),1.02 (inactive)
CC(NN)c1ccccc1 (stereo not given) [Mebanazine] (20 µM),1.11,1,0.988,0.887,1.04 (inactive),1.04 (inactive),0.985 (inactive),0.997 (inactive),1.03 (inactive),0.986 (inactive),0.998 (inactive),0.916 (inactive)
OC[C@@H](O)[C@@H](O[C@@H]1O[C@H](CO)[C@H](O)[C@H](O)[C@H]1O)[C@H](O)[C@@H](O)CO [Lactitol] (50 µM),1.13,0.949,1.01,0.988,0.988 (inactive),0.997 (inactive),0.891 (inactive),0.938 (inactive),1.02 (inactive),0.997 (inactive),0.998 (inactive),0.858 (inactive)
CC(=O)CCCCn1c(=O)c2c(ncn2C)n(C)c1=O [Pentoxifylline] (20 µM),1.01,0.995,1.06,0.929,1 (inactive),1.03 (inactive),0.965 (inactive),1 (inactive),1.02 (inactive),1.04 (inactive),1.02 (inactive),0.947 (inactive)
CN(C)/N=N/c1[nH]cnc1C(N)=O [Dacarbazine] (20 µM),0.822,1,1.06,1.02,0.954 (inactive),1 (inactive),1.01 (inactive),0.984 (inactive),1.01 (inactive),0.993 (inactive),1.02 (inactive),1.05 (inactive)
O=C(Oc1cccc2cccnc12)c1ccccc1 [Benzoxiquine] (20 µM),1.09,0.939,1.04,1.13,0.957 (inactive),1.03 (inactive),1.03 (inactive),0.984 (inactive),1.02 (inactive),0.995 (inactive),1.01 (inactive),1.07 (inactive)
O=C(O)c1ccccc1OP(=O)(O)O [Fosfosal] (20 µM),0.91,1.01,1.01,1.17,0.997 (inactive),1.05 (inactive),1.03 (inactive),0.942 (inactive),1 (inactive),0.995 (inactive),0.995 (inactive),1.04 (inactive)
CC(C)=C/C(C)=N/Nc1nncc2ccccc12 [Budralazine] (20 µM),1.12,1.05,0.989,0.98,1.03 (inactive),0.98 (inactive),0.994 (inactive),0.992 (inactive),1.02 (inactive),0.963 (inactive),1 (inactive),0.969 (inactive)
CCCCC(O)c1ccccc1 (stereo not given) [Fenipentol] (20 µM),0.995,1.05,1.03,0.948,0.969 (inactive),0.989 (inactive),1.01 (inactive),1.01 (inactive),0.987 (inactive),1.03 (inactive),1.01 (inactive),1.04 (inactive)
O=C(O)Cc1csc(-c2ccc(Cl)cc2)n1 [Fenclozic acid] (20 µM),1.01,0.949,0.979,1.1,1.05 (inactive),1 (inactive),1.05 (inactive),1.01 (inactive),0.985 (inactive),0.986 (inactive),0.977 (inactive),1.1 (inactive)
C[C@@H]1CCC[C@H](C)N1NC(=O)c1ccc(Cl)c(S(N)(=O)=O)c1 [Clopamide] (20 µM),1.09,0.983,0.983,1.04,1.07 (inactive),1.07 (inactive),1.02 (inactive),0.989 (inactive),1.03 (inactive),1 (inactive),1.01 (inactive),1.03 (inactive)
CCCCC(C)(O)C/C=C/[C@H]1[C@H](O)CC(=O)[C@@H]1CCCCCCC(=O)OC (mixture of isomers) [Misoprostol] (20 µM),1.14,0.994,1.03,1.19,1.04 (inactive),0.979 (inactive),0.987 (inactive),0.988 (inactive),1.02 (inactive),0.994 (inactive),0.995 (inactive),0.945 (inactive)
CC1(C)S[C@@H]2[C@H](NC(=O)[C@H](N)c3ccc(O)cc3)C(=O)N2[C@H]1C(=O)O [Amoxicillin] (20 µM),0,0.796,0.828,0.198,1.1 (inactive),0.0237 (active),0.0355 (active),3.1 (active),1.05 (inactive),1.41 (inactive),1.06 (inactive),0.0375 (active)
O=C(O)COCCN1CCN(C(c2ccccc2)c2ccc(Cl)cc2)CC1 (stereo not given) [Cetirizine dihydrochloride] (20 µM),1.02,1.07,1.04,0.959,0.94 (inactive),1.03 (inactive),1.01 (inactive),1.06 (inactive),0.997 (inactive),0.957 (inactive),1 (inactive),1.03 (inactive)
Nc1ccn([C@@H]2O[C@H](CO)[C@@H](O)[C@@H]2O)c(=O)n1 [Cytarabine] (20 µM),0.956,1.03,1.03,0.571,0.975 (inactive),0.967 (inactive),0.63 (active),0.953 (inactive),1.02 (inactive),1.32 (active),1.01 (inactive),0.69 (active)
COc1ccc(-c2cc(=O)c3c(O)cc(O[C@@H]4O[C@H](CO[C@@H]5O[C@@H](C)[C@H](O)[C@@H](O)[C@H]5O)[C@@H](O)[C@H](O)[C@H]4O)cc3o2)cc1O [Diosmin] (20 µM),1.12,0.976,1.01,1.1,0.924 (inactive),0.985 (inactive),0.97 (inactive),0.961 (inactive),0.992 (inactive),0.971 (inactive),1.02 (inactive),1 (inactive)
CCCCOC(=O)c1ccccc1Nc1cccc(C(F)(F)F)c1 [Ufenamate] (20 µM),0.986,1.07,1.07,0.991,0.944 (inactive),1.03 (inactive),1.11 (inactive),1.06 (inactive),0.979 (inactive),1.03 (inactive),1.02 (inactive),1.14 (inactive)
CCN(CC)CCNC(=O)c1cc(Br)c(N)cc1OC [Bromopride] (20 µM),0.874,1.03,1.05,1.12,1.01 (inactive),1 (inactive),1 (inactive),1.02 (inactive),0.998 (inactive),0.967 (inactive),1.01 (inactive),1.02 (inactive)
CN(C)CC/C=C1/c2ccccc2COc2ccc(CC(=O)O)cc21 [Olopatadine hydrochloride] (20 µM),1.01,0.978,1.01,0.955,1 (inactive),0.968 (inactive),1.03 (inactive),1.01 (inactive),1 (inactive),0.995 (inactive),1 (inactive),1.04 (inactive)
CCCCNc1ccc(C(=O)OCCN(C)C)cc1 [Tetracaine hydrochloride] (20 µM),1.06,1.02,0.968,0.907,1.08 (inactive),1.04 (inactive),1.07 (inactive),0.956 (inactive),1.04 (inactive),0.983 (inactive),0.991 (inactive),1.05 (inactive)
O=C(NC1CCN(CCCCC2(C(=O)NCC(F)(F)F)c3ccccc3-c3ccccc32)CC1)c1ccccc1-c1ccc(C(F)(F)F)cc1 [Lomitapide] (20 µM),1.1,1,1.06,1.07,0.938 (inactive),1.01 (inactive),0.709 (active),1.02 (inactive),1.01 (inactive),1.04 (inactive),1.01 (inactive),0.847 (inactive)
CCC1(C)CC(=O)NC1=O (stereo not given) [Ethosuximide] (20 µM),0.953,1,1.07,0.928,0.991 (inactive),1.07 (inactive),0.992 (inactive),1 (inactive),0.995 (inactive),0.995 (inactive),1.03 (inactive),1.02 (inactive)
COc1ccccc1Oc1c(NS(=O)(=O)c2ccc(C(C)(C)C)cc2)nc(-c2ncccn2)nc1OCCO [Bosentan] (20 µM),1.15,1.14,1.23,1.2,0.938 (inactive),0.987 (inactive),0.978 (inactive),1.09 (inactive),1.05 (inactive),1.03 (inactive),1.04 (inactive),0.959 (inactive)
